From PubChem BioAssay (NCATS)
Records with an inconclusive call do not appear. A call without a number means that no potency is given here. Active and inactive are the calls of the source. Unless noted, calls follow the shape of the dose curve; as a rule, active = well fitted curve in the direction sought with a large enough effect; inconclusive = small, poorly fitted or top-dose-only effect, or another doubt; inactive = no such curve, though single readings can be large; an effect the other way counts as inactive or inconclusive.

What was measured:
[1] = target: Calcium and integrin-binding protein 1 (Homo sapiens) (UniProt Q99828); assay: Primary qHTS for Identification of Calcium Integrin Binding Protein 1 (CIB1) Competitor (AID 1508620);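 also: GST tagged CIB1 binding a fluorescein labelled alphaIIb integrin peptide tracer; top concentration of the series differs between compounds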
In short: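 Fluorescence polarization competition: GST-tagged CIB1 (1 uM final) preincubated with compound 15 min at room temperature, then FITC-labelled alphaIIb peptide (100 nM final) added. After 15 min at room temperature, polarization read at Ex 480/Em 540.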

[2] = target: Rap guanine nucleotide exchange factor 3 (Homo sapiens) (UniProt O95398); assay: Confirmatory qHTS for agonist of cAMP-regulated guanine nucleotide exchange factor 3 (EPAC1) (AID 1645881);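 also: EPAC1 catalysed release of BODIPY-GDP from Rap1B seen as fluorescence loss; nearly all actives have a fitted effect of over 75% in size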
[3] = target: Rap guanine nucleotide exchange factor 4 (Homo sapiens) (UniProt Q8WZA2); assay: Confirmatory qHTS for agonist of cAMP-regulated guanine nucleotide exchange factor 4 (EPAC2) (AID 1645884);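 also: nucleotide exchange releases bodipy-GDP from Rap1 and this lowers its fluorescence; nearly all actives have a fitted effect of over 65% in size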
[4] = target: Rap guanine nucleotide exchange factor 4 (Homo sapiens) (UniProt Q8WZA2); assay: Confirmatory qHTS for antagonist of cAMP-regulated guanine nucleotide exchange factor 4 (EPAC2) (AID 1645885); also: nearly all actives have a fitted effect of over 25% in size; also: potency is read from the fitted curve at half-maximal effect
[5] = target: Rap guanine nucleotide exchange factor 3 (Homo sapiens) (UniProt O95398); assay: Counterscreen qHTS for agonist of cAMP-regulated guanine nucleotide exchange factor 3 (EPAC1) (AID 1645889); also: nearly all actives have a fitted effect of over 40% in size
In short: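 Rap1B–BODIPY-GDP (250 nM) with 50 uM GDP; compounds pin-transferred to 9.74 nM–152 uM final (activator) or from 7.32 nM upwards (inhibitor). Fluorescence Ex/Em 480/540 nm read at 5 and 30 min, then after adding cAMP or buffer, at room temperature.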

[6] = target: N-terminal Xaa-Pro-Lys N-methyltransferase 1 (Homo sapiens) (UniProt Q9BV86); assay: Confirmatory qHTS for Inhibitors of N-terminal methyltransferase 1 (NTMT1): MTaseGlo Assay (AID 1645874); also: nearly all actives have a fitted effect of over 65% in size; also: potency is read from the fitted curve at half-maximal effect;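 as to activity change, negative = inhibition: luminescence from SAH made as NTMT1 methylates SPKRIA peptide using SAM; series mostly up to about 100 µM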
In short: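 Compounds are incubated with 125 nM NTMT1 and 100 uM SAM for 15 min before the SPKRIA peptide (1 uM) starts a 30 min room-temperature methylation. SAH is measured by coupled luciferase luminescence and curves fitted to a Hill equation.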

[7] = target: Rap guanine nucleotide exchange factor 3 (Homo sapiens) (UniProt O95398); assay: Confirmatory qHTS for antagonist of cAMP-regulated guanine nucleotide exchange factor 3 (EPAC1) (AID 1645880); also: nearly all actives have a fitted effect of over 55% in size; also: potency is read from the fitted curve at half-maximal effect
In short: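 Nucleotide exchange uses 100 nM EPAC1, 250 nM RAP1B-BODIPY-GDP and 50 uM GDP, with compounds in a concentration-titration series. After 5 min at room temperature, fluorescence (480 nm ex/540 nm em) is read every 5 min for 30 min. Data are normalized to control ATA and DMSO.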

[8] = target: Lysosomal alpha-glucosidase (Homo sapiens) (UniProt P10253); assay: Confirmation of Inhibitors and Activators of Purified Human alpha-Glucosidase (AID 2115; active = well fitted curve in either direction with a large enough effect)
In short: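 Purified human enzyme (4 nM) with 4-methylumbelliferyl-alpha-D-glucopyranoside (400 uM), compounds up to 77 uM, in citrate/phosphate buffer pH 5.0 with 0.005% Tween-20. After 20 min at RT, stopped at pH 10; fluorescence ex 365/em 440 nm; AC50 from Hill fits.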

[9] = Primary qHTS for inhibitors of nuclear receptor binding SET domain protein 2 (NSD2) in an isogenic RCH-ACV NSD2 p.E1099K mutant (9B) (AID 1645876); also: nearly all actives have a fitted effect of over 70% in size; also: potency is read from the fitted curve at half-maximal effect
[10] = target: Glutathione peroxidase 1 (Homo sapiens) (UniProt P07203); assay: Primary qHTS Assay for Inhibitors of Recombinant Selenoprotein Glutathione Peroxidase 1 (GPX1) (AID 1845191); also: nearly all actives have a fitted effect of over 65% in size
In short: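 GR-coupled assay: compounds preincubated 30 min at room temperature with GPX1, then reaction started with CHP; final 10 nM GPX1, 1 mM GSH, 0.5 mM CHP, 0.5 mM NADPH, 100 nM GR, 0.01% BSA, pH 7.5 Tris buffer. NADPH fluorescence (340/450 nm) read at 0 and 15 min.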

[11] = qHTS for Inhibitors of Ubiquitin-specific Protease USP2a Using CHOP2 as the Reporter: K633 Counterscreen (AID 652168); also: series mostly up to about 57 µM
In short: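 Cell-free interference counterscreen without USP2a: compounds pinned into enzyme-free buffer (20 mM Tris pH 8, 2 mM beta-mercaptoethanol, 0.05% Chaps), then DiUb K48-4IQF substrate added (100 nM stock); fluorescence read kinetically, Ex 525/Em 598.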

[12] = Primary qHTS for inhibitors of nuclear receptor binding SET domain protein 2 (NSD2) in an RCH-ACV wild type WT cells (2C) (AID 1645877); also: potency is read from the fitted curve at half-maximal effect; nearly all actives have a fitted effect of over 70% in size
[13] = qHTS drug screen for cell cycle checkpoint inhibitors in PARPi-resistant BRCA-mutant ovarian cancer cell lines. (AID 1963452; calls by dose curve); conditions: PEO1/OlaR viability, CellTiter-Glo luminescence, 96 h, stronger effect = lower value
In short: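 PEO1, PEO4 and PEO1/OlaR ovarian cancer cells, 600 per well, exposed 96 h at 37C to a dilution series. Viability read by CellTiter-Glo luminescence, normalized to DMSO and empty wells; activity summarized as Z-AUC.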

[14] = qHTS for Inhibitors of Ubiquitin-specific Protease USP2a Using CHOP2 as the Reporter: Cytotox Assay (AID 652170); also: series mostly up to about 46 µM; nearly all actives have a fitted effect of over 70% in size
In short: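 HCT116 human colon cancer cells, 600 per well in DMEM with 10% FBS, exposed to compounds for 72 hr at 37 deg C. ATP measured by CellTiter-Glo luminescence, normalized to DMSO cells and no-cell background.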

[15] = target: Ubiquitin carboxyl-terminal hydrolase 2 (Homo sapiens) (UniProt O75604); assay: qHTS for Inhibitors of Ubiquitin-specific Protease USP2a Using CHOP2 as the Reporter: K484 Substrate (AID 652173);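 also: cleavage of internally quenched K48 di-ubiquitin substrate measured as rising fluorescence over time; nearly all actives have a fitted effect of over 70% in size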; also: potency is read from the fitted curve at half-maximal effect
In short: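 USP2 (dispensed at 5 nM) was pinned with compounds, then DiUb K48 internally quenched fluorescent substrate (dispensed at 100 nM) was added. The buffer was 20 mM Tris pH 8, 2 mM beta-mercaptoethanol and 0.05% CHAPS. Cleavage was read kinetically as rising fluorescence, Ex 525/Em 598.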

Sequence of Rap guanine nucleotide exchange factor 3 (Homo sapiens) (O95398 whole entry, looked up): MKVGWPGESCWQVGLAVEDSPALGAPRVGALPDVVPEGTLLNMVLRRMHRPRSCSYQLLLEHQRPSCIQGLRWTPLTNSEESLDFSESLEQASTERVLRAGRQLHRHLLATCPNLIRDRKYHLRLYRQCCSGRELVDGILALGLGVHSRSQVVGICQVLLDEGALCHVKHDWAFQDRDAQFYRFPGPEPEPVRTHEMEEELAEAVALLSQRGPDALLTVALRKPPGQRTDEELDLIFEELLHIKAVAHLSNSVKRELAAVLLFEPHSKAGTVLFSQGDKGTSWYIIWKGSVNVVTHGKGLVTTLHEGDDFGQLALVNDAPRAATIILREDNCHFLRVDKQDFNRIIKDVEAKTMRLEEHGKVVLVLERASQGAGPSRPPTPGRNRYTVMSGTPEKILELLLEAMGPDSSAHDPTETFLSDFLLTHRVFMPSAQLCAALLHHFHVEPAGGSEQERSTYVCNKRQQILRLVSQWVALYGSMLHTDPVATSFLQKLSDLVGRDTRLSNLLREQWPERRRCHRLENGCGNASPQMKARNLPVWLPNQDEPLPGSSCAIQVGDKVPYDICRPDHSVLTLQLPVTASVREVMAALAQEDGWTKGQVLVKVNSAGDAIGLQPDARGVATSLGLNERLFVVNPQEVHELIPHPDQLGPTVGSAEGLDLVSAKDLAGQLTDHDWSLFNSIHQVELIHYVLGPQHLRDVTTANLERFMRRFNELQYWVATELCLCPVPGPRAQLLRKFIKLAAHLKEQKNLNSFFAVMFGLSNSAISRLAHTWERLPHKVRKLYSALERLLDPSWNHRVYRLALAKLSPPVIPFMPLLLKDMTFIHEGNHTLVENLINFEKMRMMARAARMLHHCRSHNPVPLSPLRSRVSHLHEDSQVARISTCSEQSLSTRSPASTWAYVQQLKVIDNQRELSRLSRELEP
Sequence of N-terminal Xaa-Pro-Lys N-methyltransferase 1 (Homo sapiens) (Q9BV86 whole entry, looked up): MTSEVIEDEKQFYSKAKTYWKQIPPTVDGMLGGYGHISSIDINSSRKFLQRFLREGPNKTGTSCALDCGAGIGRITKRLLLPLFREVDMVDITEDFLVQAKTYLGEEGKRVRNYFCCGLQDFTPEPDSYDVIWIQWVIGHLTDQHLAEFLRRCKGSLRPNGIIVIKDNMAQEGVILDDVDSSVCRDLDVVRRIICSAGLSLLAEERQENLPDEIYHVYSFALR
Sequence of Rap guanine nucleotide exchange factor 4 (Homo sapiens) (Q8WZA2 whole entry, looked up): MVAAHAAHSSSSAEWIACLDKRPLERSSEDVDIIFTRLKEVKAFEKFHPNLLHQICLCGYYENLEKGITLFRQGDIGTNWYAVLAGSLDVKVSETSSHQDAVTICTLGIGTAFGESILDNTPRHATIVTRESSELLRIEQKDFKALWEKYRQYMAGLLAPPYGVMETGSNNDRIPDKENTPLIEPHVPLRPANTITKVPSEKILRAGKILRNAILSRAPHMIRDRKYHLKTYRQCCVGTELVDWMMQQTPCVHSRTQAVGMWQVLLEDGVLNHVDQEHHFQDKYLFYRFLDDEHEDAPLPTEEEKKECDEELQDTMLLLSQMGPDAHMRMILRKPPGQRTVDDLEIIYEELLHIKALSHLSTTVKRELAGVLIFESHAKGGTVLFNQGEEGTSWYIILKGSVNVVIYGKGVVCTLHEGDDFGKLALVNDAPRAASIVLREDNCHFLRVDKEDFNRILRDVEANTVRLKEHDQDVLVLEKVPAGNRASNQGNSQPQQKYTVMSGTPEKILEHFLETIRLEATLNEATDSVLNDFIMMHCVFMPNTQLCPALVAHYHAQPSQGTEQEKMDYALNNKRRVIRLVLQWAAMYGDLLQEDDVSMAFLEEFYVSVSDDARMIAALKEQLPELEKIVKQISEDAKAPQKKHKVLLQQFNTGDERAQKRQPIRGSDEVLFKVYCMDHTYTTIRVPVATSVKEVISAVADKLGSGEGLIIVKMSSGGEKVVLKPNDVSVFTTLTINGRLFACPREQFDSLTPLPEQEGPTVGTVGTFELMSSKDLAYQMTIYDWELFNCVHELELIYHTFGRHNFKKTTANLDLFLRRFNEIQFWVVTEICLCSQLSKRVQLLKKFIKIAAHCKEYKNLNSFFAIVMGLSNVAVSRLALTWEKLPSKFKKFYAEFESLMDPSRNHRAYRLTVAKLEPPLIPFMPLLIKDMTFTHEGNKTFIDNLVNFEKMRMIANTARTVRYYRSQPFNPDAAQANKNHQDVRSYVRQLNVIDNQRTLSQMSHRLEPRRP
Sequence of Calcium and integrin-binding protein 1 (Homo sapiens) (Q99828 whole entry, looked up): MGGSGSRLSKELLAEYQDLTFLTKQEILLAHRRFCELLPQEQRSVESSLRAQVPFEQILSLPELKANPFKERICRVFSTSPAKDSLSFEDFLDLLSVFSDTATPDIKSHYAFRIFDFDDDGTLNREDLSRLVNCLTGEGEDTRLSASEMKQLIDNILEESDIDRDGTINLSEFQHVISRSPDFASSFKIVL
Sequence of Glutathione peroxidase 1 (Homo sapiens) (P07203 whole entry, looked up): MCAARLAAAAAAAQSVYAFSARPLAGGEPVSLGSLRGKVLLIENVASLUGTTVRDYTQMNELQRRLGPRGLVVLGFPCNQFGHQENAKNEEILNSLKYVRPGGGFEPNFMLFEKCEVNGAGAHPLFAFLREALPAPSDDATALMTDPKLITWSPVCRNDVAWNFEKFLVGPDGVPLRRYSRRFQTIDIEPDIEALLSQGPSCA
Sequence of Ubiquitin carboxyl-terminal hydrolase 2 (Homo sapiens) (O75604 whole entry, looked up): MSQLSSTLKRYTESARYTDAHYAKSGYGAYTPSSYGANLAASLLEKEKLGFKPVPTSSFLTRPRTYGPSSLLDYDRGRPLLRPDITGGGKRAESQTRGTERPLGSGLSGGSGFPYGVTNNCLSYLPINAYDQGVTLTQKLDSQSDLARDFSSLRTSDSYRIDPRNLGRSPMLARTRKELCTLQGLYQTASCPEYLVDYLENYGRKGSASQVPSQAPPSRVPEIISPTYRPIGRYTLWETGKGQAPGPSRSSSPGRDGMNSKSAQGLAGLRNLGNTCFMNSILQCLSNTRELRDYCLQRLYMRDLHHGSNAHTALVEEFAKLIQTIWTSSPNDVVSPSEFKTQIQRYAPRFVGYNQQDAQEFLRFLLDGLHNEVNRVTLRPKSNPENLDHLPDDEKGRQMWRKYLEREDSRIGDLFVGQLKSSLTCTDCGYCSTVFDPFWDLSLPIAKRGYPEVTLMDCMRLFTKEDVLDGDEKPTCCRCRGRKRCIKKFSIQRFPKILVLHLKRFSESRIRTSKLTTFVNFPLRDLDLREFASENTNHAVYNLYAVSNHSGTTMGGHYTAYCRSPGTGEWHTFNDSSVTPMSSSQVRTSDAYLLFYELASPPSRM

CCC(=O)NC(c1ccco1)c1cc(Cl)c2ccccc2c1O (stereo not given)
Potency [1]: inactive
outcome [2]: inactive
outcome [3]: inactive
Potency [4]: 53.6 µM (active)
outcome [5]: inactive

Fc1cc(Nc2nc(-c3ccncc3)nc3ccccc23)ccc1-c1ccc2[nH]ncc2c1
Potency [1]: inactive
Potency [6]: inactive

CCOc1ccccc1CNc1ncnc2ccc(-c3c(C)noc3C)cc12
Potency [1]: inactive
outcome [2]: inactive
outcome [3]: inactive
Potency [4]: inactive
outcome [5]: inactive

Cc1cccc(-c2ccc3ncnc(NCc4cccs4)c3c2)c1
Potency [1]: inactive
Potency [6]: 10 µM (active)

O=S(=O)(Nc1ccc(O)c2ncccc12)c1ccccc1F
Potency [1]: inactive
Potency [6]: inactive

CC(=O)NC(c1cc(Cl)c2ccccc2c1O)C(C)C (stereo not given)
Potency [1]: inactive
outcome [2]: inactive
activation [3]: 9.17% [at 17.1 µM] (inactive)
activity change, negative = inhibition [4]: -39.3% [at 12.7 µM] (inactive)
activation [5]: 8.27% [at 30.8 µM] (inactive)

O=C(CSc1nc2ccccc2n1CCc1ccccc1)c1ccc(O)c(O)c1
Potency [1]: inactive
Potency [7]: 6.01 µM (active)
outcome [2]: inactive
Potency [4]: inactive
outcome [5]: inactive

O=C1Cc2cc(S(=O)(=O)N3CCNCC3)ccc2N1
Potency [8]: inactive
Potency [1]: inactive
Potency [7]: inactive
outcome [2]: inactive
activation [3]: 3.97% [at 17.1 µM] (inactive)
activity change, negative = inhibition [4]: 9.22% [at 12.7 µM] (inactive)

Cc1ccsc1CN(C)c1ncnc2ccc(-c3ccc([C@@H](C)O)o3)cc12
Potency [1]: inactive
Potency [6]: 6.49 µM (active)

NC(=O)C1CCN(c2nc(-c3ccccc3Cl)cs2)CC1
Potency [1]: inactive
Potency [6]: inactive

O=C1CCc2cc(S(=O)(=O)Nc3cccc(Cl)c3)ccc2N1
Potency [1]: inactive
Potency [9]: inactive
Potency [10]: inactive

COc1ccc(-c2nnc3n2N=C(c2c(OC)cccc2OC)CS3)cc1OC
Potency [1]: inactive
Potency [6]: inactive

Cc1ccc(S(=O)(=O)Nc2cc(C(F)(F)F)ccc2C(=O)Nc2nc(-c3ccccc3)cs2)cc1
outcome [11]: inactive
Potency [1]: inactive
Potency [9]: 4.17 µM (active)
Potency [12]: 4.17 µM (active)
Potency [10]: inactive
Z-AUC [13]: 0.58 (inactive)
Z-AUC ([13]; measured here: PEO1 parental Z-AUC): 0.184
Z-AUC ([13]; measured here: PEO4 Z-AUC): -0.358

O=C(CCc1ccccc1)Nc1ccc(S(=O)(=O)Nc2nccs2)cc1
Potency [14]: inactive
Potency [15]: inactive
Potency [1]: inactive
Potency [7]: inactive
outcome [2]: inactive
activation [3]: 9.99% [at 17.1 µM] (inactive)
activity change, negative = inhibition [4]: 1.51% [at 12.7 µM] (inactive)
activation [5]: 9.8% [at 30.8 µM] (inactive)

NC(=O)C1CCN(c2nc(-c3ccc4c(c3)CCO4)cs2)CC1
Potency [1]: inactive
Potency [6]: inactive

O=C(CSc1nnc(-c2cccc(S(=O)(=O)N3CCCC3)c2)n1-c1ccccc1)Nc1ccc(C(=O)O)cc1
Potency [1]: inactive
outcome [2]: inactive
activation [3]: -2.44% [at 17.1 µM] (inactive)
activity change, negative = inhibition [4]: -11.1% [at 12.7 µM] (inactive)

CC(=O)NS(=O)(=O)c1ccc(NC(=O)c2cc(-c3ccc(C)c(C)c3)nc3ccccc23)cc1
Potency [14]: inactive
Potency [15]: 12.2 µM (active)
Potency [1]: inactive
Potency [7]: 44.7 µM (active)
outcome [2]: inactive
activation [3]: 5.88% [at 17.1 µM] (inactive)
activity change, negative = inhibition [4]: -11.1% [at 12.7 µM] (inactive)
